In PubChem BioAssay:
The source made the active and inactive calls. Unless noted, the rule behind the calls is not given here.

Experiments:
[1] = anti-His antibody binders, primary screen, artefact control for SMM control protein annotation, biochemical, small-molecule microarray, 635 nm fluorescence (AID 1128); settings: anti-His Alexa647 antibody binding, higher = more signal;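 note: score merges feature fluorescence with signal-to-noise for each printed compound spot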
[2] = tested on: Human papillomavirus type 1a E7 protein (residues 1-88); assay: HPV1a E7 small-molecule binders, primary screen, biochemical, small-molecule microarray, residues 1-88, 635 nm (AID 1129); settings: small-molecule microarray binding, fluorescence 635 nm; higher = more signal
[3] = target: Focal adhesion kinase 1 (Homo sapiens) (UniProt Q05397); assay: small-molecule microarray binders of FAK, primary screen, biochemical, 635/667 nm fluorescence, BSA, DTT (AID 1130); settings: PTK2 binding, 635 nm fluorescence, higher = more signal;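 note: composite of spot emission at 667 nm and signal to noise over triplicate slides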
[4] = tested on: Fibrinogen (Alexa647-labelled); assay: fibrinogen binders on compound microarrays, profiling panel, artefact control for SMM control-protein annotation, biochemical, small-molecule microarray, 635/667 nm fluorescence (AID 1131); settings: fibrinogen-A647 binding fluorescence, higher = more signal;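 note: z-score merges 667 nm fluorescence with per-spot signal-to-noise over triplicate slides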
[5] = target: Follistatin (Homo sapiens) (UniProt P19883); assay: follistatin binders on small-molecule microarrays, primary screen, biochemical, small-molecule microarray, 635/667 nm fluorescence (AID 1132); settings: FST binding, 635 nm fluorescence, higher = more signal
[6] = target: Fibroblast growth factor 2 (Homo sapiens) (UniProt P09038); assay: FGF2 binders on small-molecule microarrays, primary screen, biochemical, small-molecule microarray, 635/667 nm fluorescence (AID 1133); settings: small-molecule microarray binding, FGF2, fluorescence 635/667; higher = more signal
[7] = mitochondrial membrane potential change in A549 cells, profiling panel, cell-based, JC-1 fluorescence, basal, 24 h, 100 nL (AID 1138); settings: higher = more signal;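 note: A549 lung adenocarcinoma cells under basal conditions with no added stimulus; test concentration not given here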
[8] = tested on: Lefty1; assay: Lefty1 binders on small-molecule microarrays, primary screen, biochemical, small-molecule microarray, 635/667 nm fluorescence (AID 1139); settings: small-molecule microarray binding, fluorescence 635/667; higher = more signal
[9] = tested on: wheat germ agglutinin (Triticum aestivum), Alexa647-labelled; assay: wheat germ agglutinin binders on compound microarrays, profiling panel, artefact control for SMM control-protein annotation, biochemical, small-molecule microarray, 635/667 nm fluorescence (AID 1140); settings: WGA-A647 binding, 635 nm fluorescence, higher = more signal;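 note: score merges 667 nm feature emission with signal to noise over triplicate slides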
[10] = target: Luciferin 4-monooxygenase (Photinus pyralis) (UniProt P08659); assay: firefly luciferase enzyme inhibitors, primary screen, biochemical, luminescence, purified enzyme, 2006 set (AID 1141); settings: SteadyGlo luminescence, 30 min, higher = more signal, called active from +8 up or from −8 down;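 note: cell-free assay with purified firefly luciferase at 100 ng per well in PBS; test concentration not given here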
[11] = tested on: Wnt5a (protein binding on small-molecule microarray); assay: Wnt5a binders on small-molecule microarray, primary screen, biophysical, 635/667 nm fluorescence (AID 1142); settings: 635 nm fluorescence, higher = more signal;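 note: fluorescence read at 667 nm with signal to noise per printed feature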
[12] = cell viability in Huh7 cells, primary screen, cytotoxicity control for HCV replication inhibitor project, CellTiter-Glo luminescence, basal, 48 h (AID 1143); settings: Huh7 HCV replicon, higher = more signal, called active from +8 up or from −8 down;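 note: Huh7 hepatoma cells carrying a hepatitis C replication reporter with no stimulus; test concentration not given here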
[13] = P. aeruginosa biofilm formation inhibitors, primary screen, PAO1 strain, BacTiter-Glo luminescence, LB-PBS (AID 1144); settings: 12 h, higher = more signal
[14] = CREB reporter modulators without forskolin, primary screen, cell-based, PC12, CRE-LacZ reporter, unstimulated (AID 1145); settings: no forskolin, luminescence, 4.5 h, higher = more signal, called active from +8 up or from −8 down
[15] = CREB reporter modulators under forskolin, primary screen, cell-based, PC12, CRE-LacZ reporter, forskolin-stimulated (AID 1146); settings: luminescence, 4.5 h, higher = more signal, called active from +8 up or from −8 down;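 note: PC12 cells with 6xCRE LacZ reporter stimulated by forskolin 10 µM; beta-galactosidase reporter signal reflecting CREB driven transcription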
[16] = target: Streptavidin (Streptomyces avidinii) (UniProt P22629); assay: streptavidin binders on small-molecule microarray, primary screen, artefact control for SMM compound annotation, biophysical, 635/667 nm fluorescence (AID 1147); settings: streptavidin binding, higher = more signal;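 note: signal reflects streptavidin binding to arrayed compounds as a control protein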
[17] = small-molecule binders of probe aInhba, primary screen, biochemical, small-molecule microarray, 635/667 nm fluorescence (AID 1148); settings: higher = more signal;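 note: score merges 667nm spot fluorescence with signal-to-noise for antibody binding to printed compounds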
[18] = target: Torsin-1A (Homo sapiens) (UniProt O14656); assay: torsin A binders from cell lysate, primary screen, small-molecule microarray, wild-type, 635/667 nm (AID 1149); settings: COS7 hTOR1A-WT lysate, 635 nm fluorescence, higher = more signal
[19] = target: Torsin-1A (Homo sapiens) (UniProt O14656); assay: small-molecule binders of mutant TOR1A in lysate, primary screen, cell lysate, small-molecule microarray, COS7 lysate, 635/667 nm fluorescence (AID 1150); settings: COS7 hTOR1A mutant lysate, 635 nm fluorescence, higher = more signal;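 note: score pools 667 nm emission and signal to noise measuring lysate protein binding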
[20] = tested on: Sonic hedgehog protein (Shh); assay: small-molecule binders of Shh protein, primary screen, biochemical, small-molecule microarray, 635/667 nm fluorescence (AID 1151); settings: small-molecule microarray binding, 635 nm fluorescence; higher = more signal;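 note: Shh protein binding to compounds spotted on small-molecule microarray slides; score combines spot fluorescence intensity with signal-to-noise across triplicate slides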

Chain of Focal adhesion kinase 1 (Homo sapiens) (Q05397 whole entry, looked up): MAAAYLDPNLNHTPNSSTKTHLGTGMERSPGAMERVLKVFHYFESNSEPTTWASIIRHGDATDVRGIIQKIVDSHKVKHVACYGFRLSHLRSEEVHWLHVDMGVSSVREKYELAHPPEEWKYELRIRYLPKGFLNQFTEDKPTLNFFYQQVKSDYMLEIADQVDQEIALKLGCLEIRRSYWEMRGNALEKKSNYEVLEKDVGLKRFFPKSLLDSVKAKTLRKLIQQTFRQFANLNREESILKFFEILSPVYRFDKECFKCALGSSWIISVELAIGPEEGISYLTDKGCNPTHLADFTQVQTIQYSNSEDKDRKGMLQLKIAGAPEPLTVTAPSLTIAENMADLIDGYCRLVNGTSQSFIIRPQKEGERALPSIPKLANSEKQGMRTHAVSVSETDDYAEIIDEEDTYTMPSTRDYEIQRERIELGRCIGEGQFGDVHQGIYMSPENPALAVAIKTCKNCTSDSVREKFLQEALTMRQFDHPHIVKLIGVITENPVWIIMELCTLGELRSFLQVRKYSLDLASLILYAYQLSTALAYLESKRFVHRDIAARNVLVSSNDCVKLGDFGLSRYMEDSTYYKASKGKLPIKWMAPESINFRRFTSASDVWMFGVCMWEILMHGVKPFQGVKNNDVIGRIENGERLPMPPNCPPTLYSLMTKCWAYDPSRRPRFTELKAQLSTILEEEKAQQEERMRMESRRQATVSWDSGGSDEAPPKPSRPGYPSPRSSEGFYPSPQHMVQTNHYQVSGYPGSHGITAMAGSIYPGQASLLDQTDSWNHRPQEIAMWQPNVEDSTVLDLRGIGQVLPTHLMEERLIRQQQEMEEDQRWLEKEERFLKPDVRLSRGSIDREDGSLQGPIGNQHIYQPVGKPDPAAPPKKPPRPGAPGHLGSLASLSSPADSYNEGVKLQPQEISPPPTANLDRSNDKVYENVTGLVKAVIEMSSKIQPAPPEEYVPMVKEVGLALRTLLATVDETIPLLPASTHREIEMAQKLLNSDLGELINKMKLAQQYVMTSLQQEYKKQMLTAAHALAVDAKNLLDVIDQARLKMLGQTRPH
Chain of Follistatin (Homo sapiens) (P19883 whole entry, looked up): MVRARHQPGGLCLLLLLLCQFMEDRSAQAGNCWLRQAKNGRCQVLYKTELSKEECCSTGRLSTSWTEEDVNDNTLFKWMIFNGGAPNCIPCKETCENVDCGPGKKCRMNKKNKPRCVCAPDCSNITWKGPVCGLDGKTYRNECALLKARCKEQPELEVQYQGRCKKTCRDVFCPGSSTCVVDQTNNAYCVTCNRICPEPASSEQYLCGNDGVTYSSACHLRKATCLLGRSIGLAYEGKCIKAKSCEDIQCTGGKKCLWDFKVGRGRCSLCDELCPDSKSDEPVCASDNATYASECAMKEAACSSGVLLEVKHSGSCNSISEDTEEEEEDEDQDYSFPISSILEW
Chain of Fibroblast growth factor 2 (Homo sapiens) (P09038 whole entry, looked up): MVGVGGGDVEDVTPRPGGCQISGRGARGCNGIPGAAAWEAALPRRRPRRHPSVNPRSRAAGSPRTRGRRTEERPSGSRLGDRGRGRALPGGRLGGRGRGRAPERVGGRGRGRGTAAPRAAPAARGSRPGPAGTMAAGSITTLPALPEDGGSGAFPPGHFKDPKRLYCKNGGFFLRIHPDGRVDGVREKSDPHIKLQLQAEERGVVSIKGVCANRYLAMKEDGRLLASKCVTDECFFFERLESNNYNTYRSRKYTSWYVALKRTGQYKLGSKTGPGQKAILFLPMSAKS
Chain of Luciferin 4-monooxygenase (Photinus pyralis) (P08659 whole entry, looked up): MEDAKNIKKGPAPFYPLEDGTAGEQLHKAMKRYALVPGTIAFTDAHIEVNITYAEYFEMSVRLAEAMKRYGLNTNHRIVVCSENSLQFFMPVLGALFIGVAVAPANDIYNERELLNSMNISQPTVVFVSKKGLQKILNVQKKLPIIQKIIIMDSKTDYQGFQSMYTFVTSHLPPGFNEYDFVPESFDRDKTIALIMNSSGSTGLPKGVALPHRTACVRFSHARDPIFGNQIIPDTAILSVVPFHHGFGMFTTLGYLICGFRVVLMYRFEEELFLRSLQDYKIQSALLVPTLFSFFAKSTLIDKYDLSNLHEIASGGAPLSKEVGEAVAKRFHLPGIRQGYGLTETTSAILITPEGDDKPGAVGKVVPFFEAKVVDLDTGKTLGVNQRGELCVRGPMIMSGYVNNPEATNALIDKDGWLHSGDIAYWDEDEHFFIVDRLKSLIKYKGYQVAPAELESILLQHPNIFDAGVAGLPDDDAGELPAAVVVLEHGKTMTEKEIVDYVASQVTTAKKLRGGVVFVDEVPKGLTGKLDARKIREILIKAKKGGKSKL
Chain of Streptavidin (Streptomyces avidinii) (P22629 whole entry, looked up): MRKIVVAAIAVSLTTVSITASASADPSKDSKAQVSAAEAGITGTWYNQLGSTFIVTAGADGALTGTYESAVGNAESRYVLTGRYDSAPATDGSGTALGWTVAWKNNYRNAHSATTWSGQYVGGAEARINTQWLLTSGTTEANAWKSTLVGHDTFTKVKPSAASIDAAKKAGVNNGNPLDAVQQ
Chain of Torsin-1A (Homo sapiens) (O14656 whole entry, looked up): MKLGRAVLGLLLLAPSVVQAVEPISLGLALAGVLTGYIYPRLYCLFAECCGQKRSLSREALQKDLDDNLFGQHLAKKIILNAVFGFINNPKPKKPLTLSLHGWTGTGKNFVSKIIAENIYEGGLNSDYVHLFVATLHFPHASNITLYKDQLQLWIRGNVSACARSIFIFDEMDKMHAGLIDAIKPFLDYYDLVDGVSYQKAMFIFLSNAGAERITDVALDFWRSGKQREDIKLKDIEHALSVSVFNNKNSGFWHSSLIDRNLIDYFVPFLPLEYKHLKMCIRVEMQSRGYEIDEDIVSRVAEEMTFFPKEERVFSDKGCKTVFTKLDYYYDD

| SMILES | composite z-score [1] | composite z-score [2] | composite z-score [3] | composite z-score [4] | composite z-score [5] | composite z-score [6] | z-score [7] | composite z-score [8] | composite z-score [9] | z-score [10] | composite z-score [11] | z-score [12] | z-score [13] | z-score [14] | z-score [15] | composite z-score [16] | composite z-score [17] | composite z-score [18] | composite z-score [19] | composite z-score [20] |
| --- | --- | --- | --- | --- | --- | --- | --- | --- | --- | --- | --- | --- | --- | --- | --- | --- | --- | --- | --- | --- |
| CCCC=C(CCC)[C@@H](NC(=O)c1ccccc1)c1ccccc1 | -0.697 | 0.3 | 1.04 | -0.602 | -0.536 | -0.846 | -1.52 | -0.614 | -0.677 | 0.0419 (inactive) | -0.149 | -1.26 (inactive) | 0.202 (inactive) | -0.561 (inactive) | 1.28 (inactive) | 0.405 | 0.0968 | -0.106 | -0.0692 | -0.289 |
| O=C1C2C=CC(C(O)C(c3ccccc3)c3ccccc3)N(Nc3ccc([N+](=O)[O-])cc3)C2C(=O)N1c1ccccc1 (stereo not given) | 1.79 | 1.24 | 0.248 | 0.953 | 1.04 | -0.255 | -0.351 | 0.35 | 1.28 | 1.66 (inactive) | 0.528 | -0.664 (inactive) | -1.81 (inactive) | -0.433 (inactive) | 0.384 (inactive) | 1.13 | 0.0183 | 0.738 | 0.871 | 0.762 |
| Cc1ccc(S[C@]2(C(=O)NC(C)C)CC(=O)N(C3Cc4ccccc4C3)[C@@H]2c2ccc(CO)cc2)cc1 | 2.13 | 0.627 | 0.447 | 0.686 | 0.34 | -0.438 | 0.186 | 0.123 | 0.923 | 0.187 (inactive) | -0.157 | -4.65 (inactive) | -0.132 (inactive) | -0.231 (inactive) | 0.978 (inactive) | -0.37 | -0.32 | 0.876 | 0.764 | 1.67 |
| O=C1NC(=O)C2C1C=CC(C(O)C=Cc1ccc([N+](=O)[O-])cc1)N2Nc1ccccn1 (stereo not given) | 2.75 | 0.235 | -0.0708 | 0.123 | 0.637 | 1.92 | 0.361 | 0.509 | 0.551 | -1.07 (inactive) | 0.421 | 0.931 (inactive) | -1.23 (inactive) | 0.443 (inactive) | -0.28 (inactive) | -0.208 | 0.0694 | 0.151 | 0.13 | 0.809 |
| O=C(CS)NCCCCCCNC(=O)[C@@H]1C[C@@H]2C(=O)N[C@@H](Cc3ccccc3)C(=O)N2[C@@H]1c1ccc(O)cc1 | 2.75 | 1.24 | 0.874 | 0.255 | 1.38 | 1.73 | -1.39 | 1.48 | 0.072 | -0.663 (inactive) | 0.588 | -0.345 (inactive) | -0.75 (inactive) | -0.537 (inactive) | -0.835 (inactive) | 0.226 | 0.0503 | 1.12 | 1.14 | 1.86 |
| CCOC(=O)C1=CCC(c2cccc3ccccc23)N(S(=O)(=O)c2ccc(C)cc2)C1 (stereo not given) | 0.206 | 1.17 | 1.02 | 0.928 | 0.825 | -0.509 | 2.43 | 0.052 | 0.697 | 1.72 (inactive) | 0.204 | -3.85 (inactive) | 0.00942 (inactive) | -0.826 (inactive) | -0.0663 (inactive) | 1.12 | 0.201 | 0.334 | 0.216 | -0.717 |
| Cc1ccccc1C(O)C1C=CC2C(=O)N(c3ccccc3)C(=O)C2N1Nc1ccc(C#N)cc1 (stereo not given) | 2.68 | 1.21 | 0.842 | 0.523 | 0.683 | 0.302 | -0.638 | 0.0979 | 1 | -1.33 (inactive) | 0.51 | 0.466 (inactive) | -1.14 (inactive) | -0.133 (inactive) | 1.66 (inactive) | 2.17 | 0.816 | 0.261 | 1.58 | -0.442 |
| CC(C)C[C@@H]1NC(=O)[C@H](CC(C)C)NC(=O)[C@@]23C(=O)N[C@@H](Cc4ccccc4)C2[C@H](C)[C@@]2(C)O[C@H]2C3/C=C/CC/C=C/CNC1=O (stereo not given in full) | 0.239 | 0.329 | 0.427 | 0.722 | 0.758 | 0.319 | 0.234 | 1.01 | 0.265 | 0.244 (inactive) | -0.048 | -3.54 (inactive) | -1.16 (inactive) | 0.126 (inactive) | -0.792 (inactive) | 1.3 | -0.128 | 0.382 | 0.29 | 1.14 |
| CCOC(=O)C[C@H]1[C@H](OC(=O)c2ccccc2-c2ccccc2)[C@@H](NC(=O)c2ccc(-c3ccccc3)cc2)c2cc(OCCCO)ccc2N1C(=O)Cc1ccc(OC)cc1 | -0.293 | -0.301 | 0.371 | 0.411 | 0.362 | 0.487 | 0.78 | 0.566 | -0.12 | 0.393 (inactive) | 0.17 | 0.132 (inactive) | 0.846 (inactive) | 2.3 (inactive) | 0.41 (inactive) | 0.0511 | 0.038 | -0.153 | 1.02 | 0.56 |
| C=CC[C@@]1(C(=O)NCC(O)CO)N=C(c2ccc(OCCCO)cc2)O[C@@H]1c1ccccc1CN=[N+]=[N-] (stereo not given in full) | 1.55 | 0.756 | 0.77 | 0.198 | 0.415 | -0.492 | 1.37 | -0.548 | 0.569 | -0.117 (inactive) | -0.233 | -1.74 (inactive) | -0.427 (inactive) | -0.459 (inactive) | -0.783 (inactive) | 0.0285 | 0.0705 | 1.09 | 2.13 | -0.364 |
